Results taken from the supplement of paper PMC10849652.
Targets with a hit are over-represented here; the source holds about 8,800 in all. About 0.5% of all pairs of compound and target were hits.

What was measured:
Experiment in all cases: log2 fold change, soluble protein after heating vs DMSO (PISA); higher = thermal stabilisation; K562 lysate, 10 uM; active = over 0.2 and 3.5 SD of the protein, either way, in both replicates (recomputed)
erlotinib = compound: C#Cc1cccc(Nc2ncnc3cc(OCCOC)c(OCCOC)cc23)c1 [erlotinib]
Outline: (§1)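 Dounce homogenisation of K562 pellets in PBS pH 7.4 with 1 mM MgCl2 produced a crude extract, used at 1 mg/mL protein. Exposure to 10 μM compound lasted 30 min, and aliquots were then heated for 3 min across 48°C-58°C, pooled and brought to 0.5% NP-40 at 4°C. The supernatant after 21,000xg for 90 min was quantified by TMTpro 16plex LC-MS/MS with channel sums equalised. Duplicate values are given as log-two fold change in thermal stability relative to solvent controls.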

[1] = compound: C/C(=N\NC(=O)C1=CC(=CC=C1)S(=O)(=O)N2CCOCC2)/C3=C(C=CC(=C3)Cl)O
Outline: as §1

[2] = compound: C1=CC(=CC=C1C2=NC3=C(N2)C=C(C=C3)C(=O)N)OC4=CC=C(C=C4)Cl
Outline: as §1

[3] = compound: C1=CC2=C(C=CC(=C2)/C=C\3/C(=O)NC(=NCC4=CC=CS4)S3)N=C1
Outline: as §1

[4] = compound: C1=CC2=NC=CN=C2C=C1/C=C/3\C(=O)NC(=O)S3
Outline: as §1

[5] = compound: C1=CC=C(C=C1)C2=NC(=C(N2)C3=CC=NC=C3)C4=CC(=C(C=C4)Cl)O
Outline: as §1

[6] = compound: C1=CC=C2C(=C1)C3=NNC4=CC=CC(=C43)C2=O
Outline: as §1

[7] = compound: C1CCN(C1)C(=O)NC2=CC=CC(=C2)NC3=NC=C(C(=N3)NCCC4=CN=CN4)Br
Outline: as §1

[8] = compound: C1CN(CCC1(CC2=CC=C(C=C2)Cl)N)C3=NC=NC4=C3C=CN4
Outline: as §1

IRAK-1-4 Inhibitor I = compound: C1COCCN1CCN2C3=CC=CC=C3N=C2NC(=O)C4=CC(=CC=C4)[N+](=O)[O-] [IRAK-1-4 Inhibitor I]
Outline: as §1

Measured: log2 fold change

TLK2 isoform 2 (UniProt Q86UE8)
inactive: erlotinib -0.071 | [1] -0.076 | [2] 0.054 | [3] -0.006 | [4] 0.014 | [5] 0.001 | [6] 0.171 | [7] -0.012 | [8] 0.021 | IRAK-1-4 Inhibitor I -0.058

TTC4 (UniProt O95801)
inactive: erlotinib 0.01 | [1] 0.013 | [2] 0.001 | [3] 0.003 | [4] 0.005 | [5] 0.007 | [6] -0.038 | [7] -0.029 | [8] 0.025 | IRAK-1-4 Inhibitor I -0.008

TRAPPC12 (UniProt Q8WVT3)
UniProt Q8WVT3, sequence (Q8WVT3 whole entry, looked up): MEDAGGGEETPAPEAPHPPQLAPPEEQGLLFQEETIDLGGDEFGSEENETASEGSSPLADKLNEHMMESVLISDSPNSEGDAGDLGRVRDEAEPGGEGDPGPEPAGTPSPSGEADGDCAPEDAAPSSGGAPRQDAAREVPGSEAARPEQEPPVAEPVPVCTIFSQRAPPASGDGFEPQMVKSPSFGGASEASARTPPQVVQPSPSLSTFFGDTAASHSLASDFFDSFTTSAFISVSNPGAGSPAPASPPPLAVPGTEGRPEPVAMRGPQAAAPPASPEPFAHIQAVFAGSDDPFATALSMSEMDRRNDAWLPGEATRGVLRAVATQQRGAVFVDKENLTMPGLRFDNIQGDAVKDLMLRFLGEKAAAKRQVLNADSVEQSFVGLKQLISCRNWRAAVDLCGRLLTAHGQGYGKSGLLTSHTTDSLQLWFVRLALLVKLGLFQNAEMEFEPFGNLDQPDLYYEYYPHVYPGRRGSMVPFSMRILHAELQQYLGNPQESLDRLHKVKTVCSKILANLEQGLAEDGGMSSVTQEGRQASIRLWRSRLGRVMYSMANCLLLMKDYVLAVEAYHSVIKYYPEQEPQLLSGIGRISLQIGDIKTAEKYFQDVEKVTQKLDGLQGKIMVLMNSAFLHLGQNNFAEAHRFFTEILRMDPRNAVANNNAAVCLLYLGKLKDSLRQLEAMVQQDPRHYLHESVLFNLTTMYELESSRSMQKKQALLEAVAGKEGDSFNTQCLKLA
inactive: erlotinib -0.049 | [1] -0.01 | [2] -0.048 | [3] -0.047 | [4] -0.018 | [5] -0.005 | [6] -0.061 | [7] -0.003 | [8] -0.005 | IRAK-1-4 Inhibitor I 0.027

TRIM65 (UniProt Q6PJ69)
inactive: erlotinib 0.047 | [1] -0.072 | [2] -0.008 | [3] 0.021 | [4] -0.005 | [5] -0.044 | [6] -0.054 | [7] 0.026 | [8] 0.007 | IRAK-1-4 Inhibitor I -0.025

TERF2IP (UniProt Q9NYB0)
inactive: erlotinib -0.003 | [1] 0.025 | [2] 0.03 | [3] -0.054 | [4] -0.023 | [5] -0.001 | [6] 0.005 | [7] 0.019 | [8] 0.029 | IRAK-1-4 Inhibitor I 0.009

TIMM44 (UniProt O43615)
UniProt O43615, sequence (O43615 whole entry, looked up): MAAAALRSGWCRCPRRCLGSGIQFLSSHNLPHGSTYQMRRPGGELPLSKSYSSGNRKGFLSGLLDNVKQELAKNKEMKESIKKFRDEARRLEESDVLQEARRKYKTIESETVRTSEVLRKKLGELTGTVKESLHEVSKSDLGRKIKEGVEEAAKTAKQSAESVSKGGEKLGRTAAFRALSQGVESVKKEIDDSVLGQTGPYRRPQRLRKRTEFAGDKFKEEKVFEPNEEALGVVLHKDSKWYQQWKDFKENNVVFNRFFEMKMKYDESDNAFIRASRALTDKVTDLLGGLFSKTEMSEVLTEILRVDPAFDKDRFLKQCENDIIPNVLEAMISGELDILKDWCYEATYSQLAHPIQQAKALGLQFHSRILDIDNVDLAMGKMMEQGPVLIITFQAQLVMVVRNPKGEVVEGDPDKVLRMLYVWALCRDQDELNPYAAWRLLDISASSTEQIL
inactive: erlotinib -0.019 | [1] -0.02 | [2] -0.008 | [3] -0.019 | [4] 0.041 | [5] -0.012 | [6] 0.03 | [7] -0.019 | [8] 0.004 | IRAK-1-4 Inhibitor I -0.011

TRIP13 (UniProt Q15645)
UniProt Q15645, sequence (Q15645 whole entry, looked up): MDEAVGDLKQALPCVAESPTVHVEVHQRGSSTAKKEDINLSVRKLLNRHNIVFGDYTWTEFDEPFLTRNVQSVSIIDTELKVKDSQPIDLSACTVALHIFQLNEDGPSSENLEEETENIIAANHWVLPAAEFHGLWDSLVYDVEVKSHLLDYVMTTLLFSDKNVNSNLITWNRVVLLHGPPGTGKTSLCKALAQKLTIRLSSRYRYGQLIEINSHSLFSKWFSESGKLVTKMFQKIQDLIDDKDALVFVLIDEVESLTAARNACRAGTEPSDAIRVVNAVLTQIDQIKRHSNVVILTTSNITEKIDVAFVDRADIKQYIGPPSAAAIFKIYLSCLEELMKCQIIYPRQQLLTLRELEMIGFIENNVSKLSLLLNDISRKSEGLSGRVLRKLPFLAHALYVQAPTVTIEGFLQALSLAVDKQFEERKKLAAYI
inactive: erlotinib 0.034 | [1] -0.117 | [2] 0.007 | [3] 0.04 | [4] -0.034 | [5] 0.009 | [6] -0.038 | [7] 0 | [8] -0.002 | IRAK-1-4 Inhibitor I 0.005

TFPI (UniProt P10646)
UniProt P10646, sequence (P10646 whole entry, looked up): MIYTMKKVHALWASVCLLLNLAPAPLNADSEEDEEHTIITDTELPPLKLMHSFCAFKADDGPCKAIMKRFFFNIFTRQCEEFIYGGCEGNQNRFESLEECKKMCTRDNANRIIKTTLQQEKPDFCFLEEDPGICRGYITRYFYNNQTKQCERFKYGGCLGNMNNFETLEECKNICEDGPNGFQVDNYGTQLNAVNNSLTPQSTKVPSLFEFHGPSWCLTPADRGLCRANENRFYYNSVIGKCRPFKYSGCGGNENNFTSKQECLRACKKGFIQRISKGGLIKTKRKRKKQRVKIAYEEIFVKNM
inactive: erlotinib -0.069 | [1] 0.093 | [2] 0.011 | [3] 0.089 | [4] -0.141 | [5] -0.02 | [6] -0.232 | [7] -0.096 | [8] 0.065 | IRAK-1-4 Inhibitor I 0.003

TPP2 (UniProt P29144)
inactive: erlotinib -0.001 | [1] -0.098 | [2] 0.01 | [3] 0.001 | [4] 0.006 | [5] 0 | [6] -0.02 | [7] -0.003 | [8] -0.005 | IRAK-1-4 Inhibitor I -0.002

TRIM33 (UniProt H0Y612)
inactive: erlotinib -0.006 | [1] -0.002 | [2] 0.05 | [3] -0.126 | [4] -0.071 | [5] -0.01 | [6] -0.009 | [7] -0.065 | [8] -0.023 | IRAK-1-4 Inhibitor I 0.176

TUT4 (UniProt Q5TAX3)
UniProt Q5TAX3, sequence (Q5TAX3 whole entry, looked up): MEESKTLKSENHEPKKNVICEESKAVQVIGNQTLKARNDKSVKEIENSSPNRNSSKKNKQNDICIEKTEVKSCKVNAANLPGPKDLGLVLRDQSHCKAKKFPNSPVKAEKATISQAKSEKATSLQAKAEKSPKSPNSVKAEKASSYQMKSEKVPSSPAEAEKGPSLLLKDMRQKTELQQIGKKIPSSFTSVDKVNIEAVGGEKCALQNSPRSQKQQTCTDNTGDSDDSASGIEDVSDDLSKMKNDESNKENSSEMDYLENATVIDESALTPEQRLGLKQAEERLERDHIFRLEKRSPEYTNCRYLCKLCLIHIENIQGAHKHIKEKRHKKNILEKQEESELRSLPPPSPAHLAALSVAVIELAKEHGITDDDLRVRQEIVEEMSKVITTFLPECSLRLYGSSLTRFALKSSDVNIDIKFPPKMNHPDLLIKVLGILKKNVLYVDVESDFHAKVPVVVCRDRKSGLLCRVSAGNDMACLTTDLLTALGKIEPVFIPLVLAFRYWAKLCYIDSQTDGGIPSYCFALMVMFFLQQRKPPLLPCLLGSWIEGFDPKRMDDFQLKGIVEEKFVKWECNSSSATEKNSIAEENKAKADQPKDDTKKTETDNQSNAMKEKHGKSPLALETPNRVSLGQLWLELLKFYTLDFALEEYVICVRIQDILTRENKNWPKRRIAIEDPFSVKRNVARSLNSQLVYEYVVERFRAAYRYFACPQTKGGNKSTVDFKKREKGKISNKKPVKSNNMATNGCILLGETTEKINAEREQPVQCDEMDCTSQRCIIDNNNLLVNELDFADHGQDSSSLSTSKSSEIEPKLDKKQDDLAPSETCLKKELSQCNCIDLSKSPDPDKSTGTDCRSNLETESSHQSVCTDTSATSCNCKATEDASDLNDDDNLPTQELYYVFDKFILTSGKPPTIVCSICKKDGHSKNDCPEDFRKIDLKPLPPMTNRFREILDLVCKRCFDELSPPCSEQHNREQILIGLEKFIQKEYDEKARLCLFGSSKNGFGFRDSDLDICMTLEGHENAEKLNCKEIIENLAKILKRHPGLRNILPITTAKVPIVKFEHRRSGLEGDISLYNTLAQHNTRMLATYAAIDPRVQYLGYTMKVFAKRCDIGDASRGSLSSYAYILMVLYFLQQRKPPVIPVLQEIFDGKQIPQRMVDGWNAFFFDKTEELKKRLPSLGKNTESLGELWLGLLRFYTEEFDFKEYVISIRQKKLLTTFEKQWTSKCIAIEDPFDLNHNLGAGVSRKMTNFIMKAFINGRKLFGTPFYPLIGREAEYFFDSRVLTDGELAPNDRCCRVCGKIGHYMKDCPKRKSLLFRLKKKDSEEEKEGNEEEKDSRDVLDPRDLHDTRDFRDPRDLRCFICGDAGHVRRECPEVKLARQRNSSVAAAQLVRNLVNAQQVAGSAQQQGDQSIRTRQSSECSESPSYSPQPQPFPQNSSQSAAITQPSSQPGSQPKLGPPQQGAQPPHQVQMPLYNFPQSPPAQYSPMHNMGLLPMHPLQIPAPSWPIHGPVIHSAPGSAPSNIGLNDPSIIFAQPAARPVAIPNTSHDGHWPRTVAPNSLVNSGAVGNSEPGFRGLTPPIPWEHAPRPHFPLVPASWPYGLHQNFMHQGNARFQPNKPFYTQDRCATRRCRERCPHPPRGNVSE
inactive: erlotinib -0.009 | [1] -0.048 | [2] -0.014 | [3] -0.062 | [4] -0.054 | [5] -0.004 | [6] -0.021 | [7] -0.029 | [8] 0.019 | IRAK-1-4 Inhibitor I 0.023

TPM3 isoform 2 (UniProt P06753)
inactive: erlotinib -0.075 | [1] -0.007 | [2] -0.065 | [3] -0.008 | [4] 0.003 | [5] 0.004 | [6] 0.038 | [7] 0.039 | [8] -0.074 | IRAK-1-4 Inhibitor I -0.042

UBTF (UniProt P17480)
inactive: erlotinib 0.02 | [1] 0.015 | [2] 0.018 | [3] 0.03 | [4] -0.009 | [5] 0.002 | [6] 0.027 | [7] 0.009 | [8] -0.022 | IRAK-1-4 Inhibitor I -0.024

UBP1 (UniProt Q9NZI7)
inactive: erlotinib 0.018 | [1] -0.109 | [2] -0.095 | [3] 0.048 | [4] 0.016 | [5] 0.01 | [6] 0.032 | [7] -0.034 | [8] -0.017 | IRAK-1-4 Inhibitor I 0.029

TUBA4A (UniProt P68366)
UniProt P68366, sequence (P68366 whole entry, looked up): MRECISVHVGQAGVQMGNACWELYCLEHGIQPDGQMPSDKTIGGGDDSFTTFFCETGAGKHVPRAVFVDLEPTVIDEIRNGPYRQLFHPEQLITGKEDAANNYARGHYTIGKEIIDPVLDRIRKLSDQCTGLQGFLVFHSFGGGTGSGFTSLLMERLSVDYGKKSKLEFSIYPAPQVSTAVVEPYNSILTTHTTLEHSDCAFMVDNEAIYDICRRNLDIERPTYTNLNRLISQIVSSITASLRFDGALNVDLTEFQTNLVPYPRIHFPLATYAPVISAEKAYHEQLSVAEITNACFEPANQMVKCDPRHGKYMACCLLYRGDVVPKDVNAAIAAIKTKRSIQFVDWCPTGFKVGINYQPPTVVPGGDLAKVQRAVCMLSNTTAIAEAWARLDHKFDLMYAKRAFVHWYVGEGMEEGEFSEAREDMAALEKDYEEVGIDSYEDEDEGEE
inactive: erlotinib 0.074 | [1] 0.019 | [2] -0.017 | [3] -0.034 | [4] -0.01 | [5] -0.036 | [6] -0.017 | [7] 0 | [8] 0.036 | IRAK-1-4 Inhibitor I 0.032

TUBA3C (UniProt P0DPH7)
inactive: erlotinib 0.03 | [1] -0.605 | [2] 0.039 | [3] -0.029 | [4] 0.023 | [5] -0.023 | [6] -0.01 | [7] -0.011 | [8] 0.036 | IRAK-1-4 Inhibitor I 0.037

TUBGCP4 (UniProt Q9UGJ1)
inactive: erlotinib -0.017 | [1] -0.017 | [2] -0.007 | [3] 0.015 | [4] -0.018 | [5] -0.01 | [6] -0.028 | [7] 0.133 | [8] 0.045 | IRAK-1-4 Inhibitor I 0.052

UBR5 (UniProt O95071)
inactive: erlotinib 0.005 | [1] -0.029 | [2] -0.024 | [3] -0.002 | [4] -0.012 | [5] -0.013 | [6] -0.033 | [7] -0.001 | [8] 0.007 | IRAK-1-4 Inhibitor I 0.001

TNPO3 (UniProt Q9Y5L0)
inactive: erlotinib 0.022 | [1] 0.001 | [2] -0.019 | [3] -0.018 | [4] 0.019 | [5] -0.008 | [6] 0 | [7] 0.018 | [8] 0.017 | IRAK-1-4 Inhibitor I 0.021

TUBB2A (UniProt Q13885)
inactive: erlotinib 0.008 | [1] 0.04 | [2] 0.004 | [3] -0.021 | [4] -0.028 | [5] -0.008 | [6] -0.03 | [7] 0.014 | [8] 0.026 | IRAK-1-4 Inhibitor I 0.019

TUBB1 (UniProt Q9H4B7)
inactive: erlotinib 0.011 | [1] 0.091 | [2] 0.005 | [3] 0.01 | [4] 0.022 | [5] -0.011 | [6] 0.014 | [7] 0.015 | [8] 0.027 | IRAK-1-4 Inhibitor I 0.019

TPST2 (UniProt O60704)
inactive: erlotinib -0.064 | [1] -0.062 | [2] 0.042 | [3] 0.049 | [4] -0.002 | [5] -0.016 | [6] -0.06 | [7] 0.015 | [8] 0.032 | IRAK-1-4 Inhibitor I -0.038

UBE2H (UniProt P62256)
inactive: erlotinib -0.002 | [1] -0.002 | [2] 0.009 | [3] 0.008 | [4] 0.014 | [5] 0.029 | [6] 0.019 | [7] 0.013 | [8] -0.036 | IRAK-1-4 Inhibitor I -0.026

TRIM33 isoform 2 (UniProt Q9UPN9)
inactive: erlotinib 0.004 | [1] -0.016 | [2] 0.014 | [3] 0.004 | [4] -0.002 | [5] 0.003 | [6] 0.008 | [7] -0.03 | [8] 0.006 | IRAK-1-4 Inhibitor I -0.02

TPM4 isoform 2 (UniProt P67936)
inactive: erlotinib -0.06 | [1] 0.011 | [2] -0.048 | [3] 0.067 | [4] 0.002 | [5] 0.024 | [6] -0.016 | [7] 0.016 | [8] -0.015 | IRAK-1-4 Inhibitor I -0.022

TUBB3 (UniProt Q13509)
UniProt Q13509, sequence (Q13509 whole entry, looked up): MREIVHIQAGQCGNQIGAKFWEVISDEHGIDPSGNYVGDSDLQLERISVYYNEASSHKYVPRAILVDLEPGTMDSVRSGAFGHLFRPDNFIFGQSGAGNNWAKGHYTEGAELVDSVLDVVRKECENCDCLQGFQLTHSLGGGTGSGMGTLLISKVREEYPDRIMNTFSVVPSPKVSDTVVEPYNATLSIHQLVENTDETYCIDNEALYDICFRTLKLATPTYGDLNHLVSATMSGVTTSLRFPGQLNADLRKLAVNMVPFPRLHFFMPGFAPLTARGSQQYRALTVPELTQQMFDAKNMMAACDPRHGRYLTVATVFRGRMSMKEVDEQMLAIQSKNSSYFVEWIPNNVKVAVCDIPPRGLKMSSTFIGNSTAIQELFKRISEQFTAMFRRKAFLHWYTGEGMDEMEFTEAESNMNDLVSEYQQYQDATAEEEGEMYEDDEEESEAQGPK
inactive: erlotinib 0.025 | [1] -0.089 | [2] 0.016 | [3] -0.004 | [4] 0.001 | [5] -0.019 | [6] -0.025 | [7] 0.018 | [8] 0.03 | IRAK-1-4 Inhibitor I 0.006

TMOD1 (UniProt P28289)
inactive: erlotinib 0.002 | [1] -0.091 | [2] 0.018 | [3] 0.018 | [4] -0.001 | [5] 0.003 | [6] 0.013 | [7] -0.005 | [8] -0.002 | IRAK-1-4 Inhibitor I 0.012

TRAPPC10 (UniProt P48553)
inactive: erlotinib 0.066 | [1] 0.031 | [2] 0.027 | [3] 0.045 | [4] 0.018 | [5] 0.004 | [6] -0.058 | [7] 0.057 | [8] 0.005 | IRAK-1-4 Inhibitor I 0.013

TJP1 (UniProt G3V1L9)
inactive: erlotinib 0.169 | [1] 0.199 | [2] 0.087 | [3] -0.119 | [4] -0.068 | [5] 0.014 | [6] 0.063 | IRAK-1-4 Inhibitor I 0.047

TOR3A (UniProt Q9H497)
inactive: erlotinib 0 | [1] 0.002 | [2] 0.006 | [3] -0.008 | [4] -0.01 | [5] -0.012 | [6] -0.087 | [7] 0.039 | [8] 0.013 | IRAK-1-4 Inhibitor I 0.021

TTC5 (UniProt Q8N0Z6)
UniProt Q8N0Z6, sequence (Q8N0Z6 whole entry, looked up): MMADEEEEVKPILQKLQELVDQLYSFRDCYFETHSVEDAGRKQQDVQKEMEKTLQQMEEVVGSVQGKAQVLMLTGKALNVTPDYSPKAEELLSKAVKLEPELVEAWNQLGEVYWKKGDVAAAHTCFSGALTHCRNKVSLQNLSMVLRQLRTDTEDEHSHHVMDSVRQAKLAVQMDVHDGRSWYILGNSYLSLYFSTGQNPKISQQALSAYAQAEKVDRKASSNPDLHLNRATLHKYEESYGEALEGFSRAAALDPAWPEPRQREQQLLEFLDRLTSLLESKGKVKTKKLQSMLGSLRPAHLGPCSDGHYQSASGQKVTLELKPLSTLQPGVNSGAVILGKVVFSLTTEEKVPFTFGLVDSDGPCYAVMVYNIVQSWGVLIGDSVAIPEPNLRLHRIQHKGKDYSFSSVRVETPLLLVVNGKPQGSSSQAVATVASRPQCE
inactive: erlotinib -0.015 | [1] -0.089 | [2] -0.014 | [3] -0.034 | [4] 0.041 | [5] 0.022 | [6] 0.016 | [7] 0.017 | [8] 0.033 | IRAK-1-4 Inhibitor I -0.008
